Measured values published in ChEMBL document CHEMBL3988442, “University of Dundee, Small-Polar-MMV Screening Library” (2021).
The campaign covered roughly 48,000 compounds. About 13,000 (27%) showed an effect of 50% or more. This is one part of the list.

System: Wolbachia pipientis
Experiment: Anti-Wolbachia Cell-Based Screen
Type: functional
Parameters: scale not given: in the data most compounds retested in dose-response had high values
Details: 5 µM

| SMILES | Percent Effect |
| --- | --- |
| CCNC(=O)[C@@H]1C[C@@H](NC(=O)c2ccc(C)s2)CN1Cc1ccccn1 | 112.7% |
| O=C(c1cccc(-n2cccn2)c1)N1CCCOC(Cn2cccn2)C1 (configuration not stated) | 8.514% |
| NC(=O)c1cc(C2CCCN(C(=O)CCc3ccccn3)C2)n[nH]1 (configuration not stated) | 94.78% |
| Cc1cc(Cl)ccc1S(=O)(=O)NCC(C)N1CCN(C)CC1 (configuration not stated) | 0.8605% |
| CN(C)C(=O)N1CCCC(C(=O)N(C)Cc2cnc(N)nc2)C1 (configuration not stated) | 11.15% |
| COCCN1CCN(Cc2cccc(C(=O)N(C)C)c2)CC1C (configuration not stated) | -4.413% |
| Cc1ccc(CN2CCN(CC3CC3)[C@@H]3CS(=O)(=O)C[C@@H]32)cc1C | -7.096% |
| CC(C)(C)SCC(=O)Nc1cc(-n2nnnc2C2CC2)ccc1F | -2.902% |
| CCC(C)Oc1cc(C(=O)N(c2cccnc2)C(C)C)ccn1 (configuration not stated) | -13.41% |
| O=C(c1sccc1Br)N1CCOCC1 | 7.49% |
| CC(O)(CNC(=O)c1cccnc1-n1cccn1)c1cccs1 (configuration not stated) | 100.2% |
| CNc1nc2c(s1)C(=O)CN(C(=O)NCCc1ccccc1)C2 | 90.96% |
| Cc1cc(C(C)(O)CNC(=O)OC(C)(C)C)c(C)o1 (configuration not stated) | 0.294% |
| CCc1nnc(CN2CCOC(Cn3cc(C)cn3)C2)o1 (configuration not stated) | 101% |
| CC(C)(O)CCc1cccc(C(=O)N[C@@H](CO)C(N)=O)c1 | 1.69% |
| CC1(C(=O)N2CCN(c3cnccn3)CC2)CNCCO1 (configuration not stated) | 114.6% |
| O=C(CC1CC1)N1CCC2(CC1)C(=O)NCCN2Cc1ccccc1 | -11.42% |
| CN(C)CC1(O)CCCN(C(=O)c2ccccc2-n2cccn2)C1 (configuration not stated) | -10.31% |
| O=C(CN1CCCc2cc(F)cc(F)c21)Nc1ccc(Br)cn1 | -2.039% |
| COCCN(C)C(C(=O)O)c1cc(Cl)ccc1OC (configuration not stated) | -4.575% |
| Cc1cc(CN2CCN(C(=O)NC(C)Cn3ccnc3)CC2)no1 (configuration not stated) | -2.401% |
| Cc1cccc(CN2C[C@@H]3CCCO[C@@H]3[C@H](Nc3ccccn3)C2)n1 | 113.7% |
| CN1CCCN(Cn2nc(-c3ccccc3F)ccc2=O)CC1 | 154.5% |
| N#Cc1cccnc1NCCNC(=O)N1CCSCC1 | -7.557% |
| O=C1N(c2ccc(Br)cc2)Cc2n[nH]c(=O)n21 | -3.118% |
| O=C(O)c1ccccc1-c1ccc(CN2CCC(CO)CC2)cn1 | 112.1% |

| SMILES | Percent Effect |
| --- | --- |
| O=C(COCc1ccccc1)Nc1ccccn1 | -24.26% |
| CN(CC(=O)N1CCCC1c1ccccn1)Cc1ccccc1 (configuration not stated) | -5.131% |
| CN(C)Cc1ccnc(C2CN(Cc3c(F)cccc3F)CCO2)n1 (configuration not stated) | 127% |
| Cc1c(C(C)NCC2CCCC2)cnn1-c1ccc(F)cc1F (configuration not stated) | 0.5195% |
| CC(C)c1cc(CN(C)C(=O)CN2CCCCC2=O)no1 | 112.2% |
| CCOc1ccc(NC(C)C(=O)NCCc2cccs2)cc1CO (configuration not stated) | -30.37% |
| CNc1cc(-c2ccncc2)ncn1 | 104.2% |
| CCC1=N[C@@]2(CC[C@@H]3CN(S(=O)(=O)CC(C)C)C[C@@H]32)C(=O)N1C | -2.639% |
| Cc1nn(C)c2nc(N(Cc3cnn(C)c3)C3CCCCC3)sc12 | -14.1% |
| NC(=O)N1CCCN(CCCSCc2ccccc2)CC1 | -22.93% |
| CCN(Cc1ccncc1)c1nc(C)nc2oc(C)nc12 | -65.89% |
| COc1cccc(S(=O)(=O)NC2CNC(=O)C2)c1 (configuration not stated) | 1.379% |
| COC(=O)[C@@H]1CN(S(=O)(=O)c2ccccc2)CCN1S(C)(=O)=O | -4.195% |
| O=C(NCc1ccccc1Cn1ccnc1)N1CCSCC1 | -1.657% |
| CCc1cnc(C)nc1NCCN1CCC(O)CC1 | 8.36% |
| CC(CC#N)N(C)Cc1ccc(F)cc1F (configuration not stated) | -4.017% |
| O=C(NCc1ccc(F)cc1F)C(c1cccnc1)N1CCOCC1 (configuration not stated) | -3.204% |
| COCCC1(CO)CCCN(C(=O)c2cccnc2OC)C1 (configuration not stated) | -0.7359% |
| O=C(O)C(F)(F)F.O=C(c1cccc(F)c1)N1CC[C@H]2[C@H]1CCN2CC1CCOCC1 | -10.34% |
| CN(C)c1ccc2c(c1)CN(C(=O)c1ccco1)C2c1cnco1 (configuration not stated) | 6.499% |
| CS(=O)(=O)c1ncc(CN2CCCC(C(N)=O)C2)n1CC1CCCCC1 (configuration not stated) | 6.801% |
| O=C(O)C(F)(F)F.O=C(c1cscn1)N1CCc2ncnc(-c3cccnc3)c2CC1 | 99.58% |
| COc1ccc(CN2CCC(c3cc(O)nc(C)n3)C2)c(F)c1 (configuration not stated) | 113.4% |
| Cc1ccccc1OCCC(=O)N1CCc2nc(C)n(C)c(=O)c2CC1 | 7.029% |
| COCCNC(=O)[C@@]12CCO[C@@H]1CCN(Cc1scnc1C)C2.O=C(O)C(F)(F)F | 6.926% |
| Cc1nn(C)c(C)c1C(C(=O)O)N1CCc2ccccc2C1 (configuration not stated) | 39.47% |
